# Data: PubChem BioAssay (NCI)
# Compounds without any hit were thinned out: in the full panel of roughly 83,000, 20% have a hit.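 Cell lines were cultured in 96-well plates, exposed to a single compound concentration, and assessed for percent growth 48 hours later.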 Unmarked numbers belong to inactive results. Calls of active or inactive are those of the source. The calls were made as follows: active = growth percent below 10; inactive = the rest.
# Key:
# Test in all cases: NCI-60 one-dose screen, 48 h (100 = growth as untreated, 0 = no growth, -100 = all killed)
# Settings in all cases: 10 µM unless noted
# [1] = system: SR leukemia
# [2] = system: RPMI-8226 leukemia
# [3] = system: OVCAR-8 ovarian
# [4] = system: OVCAR-5 ovarian
# [5] = system: OVCAR-4 ovarian
# [6] = system: SK-OV-3 ovarian
# [7] = system: IGROV1 ovarian
# [8] = system: OVCAR-3 ovarian
# [9] = system: HS 578T breast
# [10] = system: NCI/ADR-RES ovarian
# [11] = system: T-47D breast
# [12] = system: BT-549 breast
# [13] = system: MDA-MB-435 melanoma
# [14] = system: SW-620 colon
# [15] = system: MCF7 breast
# [16] = system: HCT-116 colon
# [17] = system: HCC-2998 colon
# [18] = system: KM12 colon
# [19] = system: MDA-MB-468 breast
Structure (SMILES),growth [1],growth [2],growth [3],growth [4],growth [5],growth [6],growth [7],growth [8],growth [9],growth [10],growth [11],growth [12],growth [13],growth [14],growth [15],growth [16],growth [17],growth [18],growth [19]
N/N=C(\N)c1c(N)nc(=S)[nH]c1-c1ccc(Cl)cc1Cl,97.3%,109%,110%,108%,105%,86.7%,106%,109%,100%,114%,92.6%,100%,111%,106%,95.6%,113%,103%,105%,110%
C=C1CCC2C3(C)COC(c4ccco4)OC3CCC2(C)C1CC(Sc1ccccc1)C1=CCOC1=O (stereo not drawn),17.1%,3.83% (active),4.17% (active),60.9%,70.2%,141%,69.2%,37%,114%,-17.6% (active),77.3%,5.74% (active),54.1%,34.8%,23.1%,12%,57%,71.9%,17%
CC(=O)Nc1ccc(C(=O)NC(=S)Nc2ccc(S(N)(=O)=O)cc2)cc1,105%,105%,94.6%,96.5%,84.9%,101%,92.3%,97.7%,94.5%,95.9%,73.8%,94.4%,97.5%,98%,93%,99.4%,97.2%,97.5%,80.2%
O=C(c1ccc(Cl)cc1)c1ccc(OCCCN2CCN(c3ccncc3)CC2)cc1,-32% (active),10.2%,75.7%,69%,47.3%,34.8%,67.3%,56.4%,53.7%,50%,29%,26.9%,41.4%,19.5%,13.6%,17.4%,64.9%,57.9%,-16.8% (active)
Cc1ccc(-c2nc(C#N)c(S(=O)(=O)N3CCN(S(=O)(=O)c4ccc(Cl)cc4)CC3)o2)cc1,47.3%,97%,82.2%,105%,86.8%,87.2%,95.8%,114%,65.2%,91%,92.1%,99.8%,94.8%,109%,75.8%,84.9%,106%,109%,61.9%
O=C(CN1C(=O)/C(=C/c2ccccc2Cl)SC1=S)N1CCOCC1,34.3%,58.8%,97.1%,98.3%,78.2%,124%,107%,77.1%,106%,95.5%,70.9%,119%,91.3%,38.6%,49.6%,61.1%,124%,101%,-2.81% (active)
CC(=O)OCC1OC(OC2C(COC(C)=O)OC(n3cc(COc4ccc5ccc(=O)oc5c4)nn3)C(OC(C)=O)C2OC(C)=O)C(OC(C)=O)C(OC(C)=O)C1OC(C)=O (stereo not drawn),98.1%,97.3%,106%,112%,115%,109%,111%,113%,89.2%,99.9%,103%,101%,101%,106%,90.9%,106%,108%,103%,108%
O=C(c1ccc(OCCN2CCOCC2)cc1)C1[C@H](c2ccc(Cl)cc2)[C@@H](c2ccccc2)NC12C(=O)Nc1ccc(Br)cc12 (stereo partly drawn),-45.3% (active),9.08% (active),28.6%,41.3%,50.3%,37%,22.6%,29.5%,57.2%,18.4%,26.3%,54.1%,39.1%,37.3%,1.4% (active),4.57% (active),-41.2% (active),11.7%,-8.11% (active)
Cc1ccc(C(=O)C(c2c[nH]c3ccccc23)c2c[nH]c3ccccc23)cc1,-6.82% (active),-2.33% (active),44.2%,46.7%,43.7%,94%,35.8%,29.2%,83.2%,24.8%,45.7%,69.1%,19.4%,0.879% (active),9.47% (active),-62.3% (active),4.87% (active),26.1%,26%
COc1ccc2c(c1)c(-c1cc(N)n3nc(-c4cn(C)c5ccccc45)cc3n1)cn2C,6.15% (active),-14.5% (active),-94.4% (active),-38.8% (active),-64.2% (active),-79.5% (active),-40.3% (active),-67.4% (active),-20.7% (active),-17.1% (active),-57.4% (active),-22.4% (active),-75.6% (active),-58.5% (active),-60.6% (active),-88.6% (active),-82% (active),-60.6% (active),-34.6% (active)
O=C(CCN1C(=O)/C(=C/c2ccc(F)cc2)SC1=S)N1CCOCC1,35%,52.2%,80.9%,79.1%,55.5%,91.5%,85.6%,78.7%,89%,78.2%,24.4%,62.6%,73.5%,61.9%,48.1%,55.5%,113%,76%,-11.2% (active)
Cc1ccc(-n2c(-c3cc4ccccc4nc3Cl)noc2=O)cc1,31.8%,81.2%,94.4%,98.1%,92.5%,80.1%,90.9%,99.8%,80.9%,52.3%,63.9%,81.1%,6.44% (active),68.9%,64.5%,86%,90.9%,55%,16.2%
O=C(COc1ccc(NC(=O)Nc2ccc(Cl)c(Cl)c2)cc1)N=Nc1c(O)[nH]c2ccccc12,2.4% (active),2.89% (active),-43.2% (active),-8.84% (active),-5.31% (active),-49.9% (active),-49% (active),-78.1% (active),-9.24% (active),80.8%,11.6%,-38.4% (active),-63.8% (active),-62% (active),-6.27% (active),-1.24% (active),-49.3% (active),-38.3% (active),-47.7% (active)
N=C1N=C(SCc2nc3ccccc3[nH]2)NC(=O)/C1=C/c1ccc(Cl)cc1,98.7%,96.9%,102%,113%,95.6%,111%,110%,114%,98.3%,100%,93.2%,114%,102%,98.5%,96.9%,105%,109%,104%,116%
C#CCOc1ccc(/C=N/Nc2nc(-c3cc4cc(OC)ccc4oc3=O)cs2)cc1OC,34.7%,50.9%,50.8%,47%,40.7%,71%,81%,63.5%,68.1%,50.5%,51.8%,54.1%,63.9%,39.7%,57.3%,46.4%,84.4%,50.3%,42.9%
Cc1sc(C(NC(=O)OCCn2c([N+](=O)[O-])cnc2C)C(F)(F)Cl)nc1-c1ccc(OC(F)(F)F)cc1 (stereo not drawn),5.16% (active),2.36% (active),-65.9% (active),-96% (active),-37.7% (active),-84.8% (active),-80.6% (active),-59.6% (active),-31.1% (active),-78.6% (active),-66.1% (active),-92.2% (active),-43.7% (active),-67.1% (active),-85.1% (active),-80.3% (active),–,-61.9% (active),-93.4% (active)
